From PubChem BioAssay (NCI) come the findings set out here.

Some test systems named below: SR leukemia; RPMI-8226 leukemia; OVCAR-8 ovarian; OVCAR-5 ovarian; OVCAR-4 ovarian; SK-OV-3 ovarian; IGROV1 ovarian; OVCAR-3 ovarian; HS 578T breast; NCI/ADR-RES ovarian; T-47D breast; BT-549 breast; MDA-MB-435 melanoma; SW-620 colon; MCF7 breast; HCT-116 colon; HCC-2998 colon; KM12 colon; MDA-MB-468 breast.
What all share (test): NCI-60 one-dose screen, 48 h (100 = growth as untreated, 0 = no growth, -100 = all killed)
Common to all, as to settings: 10 µM unless noted

Molecules are shown by their SMILES. About 83,000 compounds went through this panel and 20% of them were active in at least one assay; those are over-represented in the sample as a whole.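 Note: values are percent growth. 100 is the growth of untreated cells, values between 100 and 0 indicate rising inhibition; between -100 and 0 indicates cell death.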 Unmarked numbers belong to inactive results. Active and inactive are the calls of the source. The calls were made as follows: active = growth percent below 10; inactive = the rest.

With `CCOC(=O)C1=C(N)N(c2ccccc2)C2=C(C(=O)CC(C)(C)C2)C1c1ccccc1Cl` (configuration not stated), the growth with SR leukemia was 32.5%; in the assay with RPMI-8226 leukemia, 22.5%; with OVCAR-8 ovarian, 83.6%; in the assay with OVCAR-5 ovarian, 86.8%; in the assay on OVCAR-4 ovarian, 74.6%; in the assay on SK-OV-3 ovarian it was 90.1%. The growth with IGROV1 ovarian is 92%; in the assay with OVCAR-3 ovarian, 62.7%; in the assay with HS 578T breast it was 93.4%; in the assay on NCI/ADR-RES ovarian it was 74%; with T-47D breast, 52%; in the assay with BT-549 breast, 78.6%. Further, the growth in the assay on MDA-MB-435 melanoma is 73.1%; with SW-620 colon it was 74.6%; with MCF7 breast, 56.5%; in the assay with HCT-116 colon it was 41.3%; in the assay with HCC-2998 colon, 85.6%; in the assay with KM12 colon, 58.4%. The growth in the assay with MDA-MB-468 breast was 50.2%.
Take `COc1cc2oc(-c3cccc(C(=O)Nc4cccc([N+](=O)[O-])c4)c3)cc(=O)c2c(OC)c1OC`: the growth in the assay on SR leukemia was 55%; in the assay with RPMI-8226 leukemia, 68.9%; in the assay on OVCAR-8 ovarian it was 5.89% (active); with OVCAR-5 ovarian, 83.5%; with OVCAR-4 ovarian, -6.32% (active); in the assay on SK-OV-3 ovarian, -9.46% (active). Further, the growth in the assay on IGROV1 ovarian was 22.1%; with OVCAR-3 ovarian, 26.7%; with HS 578T breast, -5.03% (active); in the assay on NCI/ADR-RES ovarian, -18.2% (active); with T-47D breast, 26.8%; with BT-549 breast, -15.9% (active). Moreover, the growth with MDA-MB-435 melanoma was 39.4%; in the assay on SW-620 colon it was 83.1%; with MCF7 breast, 25.1%; with HCT-116 colon, 25.2%; with HCC-2998 colon, 32.6%; in the assay with KM12 colon it was 47.9%. Further, in the assay with MDA-MB-468 breast, the growth was 33%.
Consider `Cc1ccc(Cc2cnc(NC(=O)c3ccc(/C=C4\SC(=S)N(C)C4=O)cc3)s2)cc1`, for which the growth is 30% in the assay with SR leukemia; 31.4% in the assay on RPMI-8226 leukemia; 35.3% in the assay with OVCAR-8 ovarian; 34.3% in the assay with OVCAR-5 ovarian; 48.2% in the assay on OVCAR-4 ovarian; 29.3% with SK-OV-3 ovarian. Besides, the growth in the assay on IGROV1 ovarian was 33%; in the assay on OVCAR-3 ovarian, 3.26% (active); with HS 578T breast, 39.2%; in the assay with NCI/ADR-RES ovarian, -28.5% (active); in the assay with T-47D breast, 23.9%; in the assay with BT-549 breast, 37.9%. The growth is -18.7% (active) with MDA-MB-435 melanoma; 35.8% in the assay with SW-620 colon; 19.6% in the assay with MCF7 breast; 22.7% in the assay on HCT-116 colon; 41.1% in the assay with HCC-2998 colon; 11.2% in the assay on KM12 colon. The growth with MDA-MB-468 breast was 4.76% (active).
On to `N/C(=N\c1nc2ccccc2s1)NC(=O)Nc1c(Cl)cccc1Cl`, for which the growth with SR leukemia was 17.2%; with RPMI-8226 leukemia, 17.2%; with OVCAR-8 ovarian, 49.5%; in the assay with OVCAR-5 ovarian, 49.3%; in the assay with OVCAR-4 ovarian, 56.7%; in the assay on SK-OV-3 ovarian, 65.2%. Besides, the growth was 49.4% in the assay on IGROV1 ovarian; 28.2% in the assay on OVCAR-3 ovarian; 34.4% in the assay with HS 578T breast; 7.17% (active) in the assay with NCI/ADR-RES ovarian; 18% with T-47D breast; 37.3% in the assay with BT-549 breast. Also, the growth in the assay with MDA-MB-435 melanoma was -17.9% (active); with SW-620 colon, 25.6%; in the assay with MCF7 breast, 15.6%; in the assay with HCT-116 colon, 22.7%; in the assay with HCC-2998 colon, 68.6%; in the assay with KM12 colon, 21.4%. For the same compound, the growth with MDA-MB-468 breast is -4.05% (active).
As for `Cn1cc(-c2cc(N)n3nc(-c4cn(C)c5ccccc45)cc3n2)c2cc(Cl)ccc21`, the growth was 4.5% (active) in the assay on SR leukemia; -8.66% (active) in the assay on RPMI-8226 leukemia; -91% (active) in the assay on OVCAR-8 ovarian; -13.9% (active) in the assay with OVCAR-5 ovarian; -34.5% (active) in the assay with OVCAR-4 ovarian; 72.1% in the assay with SK-OV-3 ovarian. For the same compound, the growth is -4.76% (active) in the assay on IGROV1 ovarian; -44.6% (active) in the assay with OVCAR-3 ovarian; -11.1% (active) with HS 578T breast; -11.5% (active) in the assay with NCI/ADR-RES ovarian; -30.9% (active) in the assay on T-47D breast; 63% in the assay with BT-549 breast. Moreover, the growth in the assay on MDA-MB-435 melanoma is -71.9% (active); with SW-620 colon, -35.3% (active); with MCF7 breast, -69.9% (active); in the assay with HCT-116 colon, -89.1% (active); in the assay with HCC-2998 colon it was -73% (active); in the assay on KM12 colon it was -50% (active). For the same compound, in the assay on MDA-MB-468 breast, the growth is -31.9% (active).
`CN(C)CCOc1ccc(C(=O)C2[C@H](c3ccc(Cl)cc3)[C@@H](c3ccccc3)NC23C(=O)Nc2ccc(Br)cc23)cc1` (some centres not stated): the growth in the assay on SR leukemia was -36.4% (active); in the assay with RPMI-8226 leukemia, -30.8% (active); with OVCAR-8 ovarian it was -61.8% (active); in the assay with OVCAR-5 ovarian it was 36.4%; in the assay with OVCAR-4 ovarian, 33.9%; in the assay on SK-OV-3 ovarian, 96%. Also, the growth is 29.1% in the assay with IGROV1 ovarian; -4.55% (active) in the assay with OVCAR-3 ovarian; 58.7% in the assay with HS 578T breast; 23% in the assay with NCI/ADR-RES ovarian; 42% in the assay with T-47D breast; 67% with BT-549 breast. In addition, the growth with MDA-MB-435 melanoma was -66.5% (active); in the assay on SW-620 colon it was -80% (active); in the assay with MCF7 breast, -59.8% (active); in the assay with HCT-116 colon, -96.6% (active); in the assay with HCC-2998 colon, -94.4% (active); in the assay with KM12 colon it was -48.4% (active). For the same compound, in the assay with MDA-MB-468 breast, the growth is -84.7% (active).
Regarding `C=C1CCC2C3(C)COC(c4ccccc4)OC3CCC2(C)C1CC(Sc1ccccc1)C1=CCOC1=O` (configuration not stated), the growth is 8.04% (active) in the assay on SR leukemia; 3.18% (active) in the assay on RPMI-8226 leukemia; 12.9% in the assay with OVCAR-8 ovarian; 58.5% in the assay with OVCAR-5 ovarian; 50.4% in the assay on OVCAR-4 ovarian; 120% in the assay with SK-OV-3 ovarian. Moreover, the growth in the assay with IGROV1 ovarian is 58%; in the assay on OVCAR-3 ovarian it was 44%; in the assay with HS 578T breast it was 94.1%; in the assay on NCI/ADR-RES ovarian, -22.7% (active); with T-47D breast it was 33.1%; in the assay on BT-549 breast it was -19% (active). For the same compound, the growth in the assay with MDA-MB-435 melanoma is 45.8%; with SW-620 colon, 14.8%; with MCF7 breast, 17%; with HCT-116 colon it was 4.36% (active); in the assay with HCC-2998 colon it was 36.8%; in the assay on KM12 colon it was 47.5%. Besides, the growth with MDA-MB-468 breast is 27.3%.
Take `COc1ccc(-c2nc(SC(C)C)nc(NCCc3c[nH]c4ccccc34)c2C#N)cc1`: the growth was 2.63% (active) in the assay on SR leukemia; 16.3% in the assay on RPMI-8226 leukemia; 66.5% in the assay on OVCAR-8 ovarian; 65.4% in the assay with OVCAR-5 ovarian; 57.1% in the assay with OVCAR-4 ovarian; 72% with SK-OV-3 ovarian. For the same compound, the growth is 94.3% in the assay on IGROV1 ovarian; 63.8% with OVCAR-3 ovarian; 36.3% with HS 578T breast; 32.5% in the assay with NCI/ADR-RES ovarian; 6.31% (active) in the assay on T-47D breast; 63% in the assay on BT-549 breast. Moreover, the growth is 53.4% in the assay with MDA-MB-435 melanoma; 32.9% in the assay on SW-620 colon; 7.2% (active) with MCF7 breast; 7.04% (active) in the assay on HCT-116 colon; 32.5% in the assay on HCC-2998 colon; 25.5% in the assay with KM12 colon. Moreover, the growth with MDA-MB-468 breast was 30.1%.
